# ChEMBL document CHEMBL1961873, “Compounds: GSK PKIS; Assays: Nanosyn kinase panel” (2012)
# Tests used:
# [1] = target: T1, Serine/threonine-protein kinase Nek9 (Homo sapiens) (UniProt Q8TD19); conditions: at 1 µM;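 further: each value is a mean percent inhibition of NEK9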
# T1 sequence (whole entry): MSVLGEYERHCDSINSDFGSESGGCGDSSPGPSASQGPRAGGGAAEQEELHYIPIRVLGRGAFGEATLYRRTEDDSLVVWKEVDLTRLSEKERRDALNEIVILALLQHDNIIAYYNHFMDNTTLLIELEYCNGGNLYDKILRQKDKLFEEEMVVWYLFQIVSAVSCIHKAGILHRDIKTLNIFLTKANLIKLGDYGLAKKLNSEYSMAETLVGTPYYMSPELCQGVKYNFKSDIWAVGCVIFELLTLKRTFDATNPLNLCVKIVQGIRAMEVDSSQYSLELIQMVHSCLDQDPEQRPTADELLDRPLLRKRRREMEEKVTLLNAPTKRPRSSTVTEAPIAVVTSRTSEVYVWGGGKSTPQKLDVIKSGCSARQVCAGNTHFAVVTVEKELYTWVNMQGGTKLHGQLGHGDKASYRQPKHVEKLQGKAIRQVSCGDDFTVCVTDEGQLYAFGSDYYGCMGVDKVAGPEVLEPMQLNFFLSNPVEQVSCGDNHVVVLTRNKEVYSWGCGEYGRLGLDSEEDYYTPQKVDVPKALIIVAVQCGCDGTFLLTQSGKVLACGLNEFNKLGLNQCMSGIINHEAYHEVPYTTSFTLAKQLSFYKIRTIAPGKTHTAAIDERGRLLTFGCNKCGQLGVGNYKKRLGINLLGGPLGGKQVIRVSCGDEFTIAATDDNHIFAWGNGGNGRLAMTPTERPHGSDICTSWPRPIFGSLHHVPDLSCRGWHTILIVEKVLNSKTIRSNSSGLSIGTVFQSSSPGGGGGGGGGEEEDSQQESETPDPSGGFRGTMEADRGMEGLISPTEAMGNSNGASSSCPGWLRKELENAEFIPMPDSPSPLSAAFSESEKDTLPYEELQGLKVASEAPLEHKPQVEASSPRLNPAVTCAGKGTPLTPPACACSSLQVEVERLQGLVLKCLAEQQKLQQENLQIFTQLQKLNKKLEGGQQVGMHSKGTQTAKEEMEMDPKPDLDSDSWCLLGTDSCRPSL
# [2] = target: Serine/threonine-protein kinase PLK1 (Homo sapiens) (UniProt P53350); conditions: at 0.1 µM
# Serine/threonine-protein kinase PLK1 (Homo sapiens), sequence (P53350 whole entry): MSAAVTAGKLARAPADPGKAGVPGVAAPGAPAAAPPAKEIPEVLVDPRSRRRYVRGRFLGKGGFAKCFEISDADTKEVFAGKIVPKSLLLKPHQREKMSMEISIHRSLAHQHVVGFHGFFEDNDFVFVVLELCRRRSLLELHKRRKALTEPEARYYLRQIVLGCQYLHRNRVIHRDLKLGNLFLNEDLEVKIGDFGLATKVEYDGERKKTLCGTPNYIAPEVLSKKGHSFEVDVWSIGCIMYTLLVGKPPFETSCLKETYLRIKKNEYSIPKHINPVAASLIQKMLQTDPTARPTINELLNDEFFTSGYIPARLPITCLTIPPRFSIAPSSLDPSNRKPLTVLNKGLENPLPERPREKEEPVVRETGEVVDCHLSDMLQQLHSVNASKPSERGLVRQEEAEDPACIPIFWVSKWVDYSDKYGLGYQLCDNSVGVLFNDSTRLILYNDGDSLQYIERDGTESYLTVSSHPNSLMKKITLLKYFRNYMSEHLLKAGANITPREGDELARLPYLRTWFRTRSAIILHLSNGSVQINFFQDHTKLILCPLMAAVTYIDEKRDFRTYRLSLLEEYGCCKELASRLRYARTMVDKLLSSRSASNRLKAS
# [3] = target: Serine/threonine-protein kinase PLK1 (Homo sapiens) (UniProt P53350); conditions: at 1 µM
# [4] = target: T2, Dual specificity protein kinase TTK (Homo sapiens) (UniProt P33981); conditions: at 0.1 µM
# T2 sequence (whole entry): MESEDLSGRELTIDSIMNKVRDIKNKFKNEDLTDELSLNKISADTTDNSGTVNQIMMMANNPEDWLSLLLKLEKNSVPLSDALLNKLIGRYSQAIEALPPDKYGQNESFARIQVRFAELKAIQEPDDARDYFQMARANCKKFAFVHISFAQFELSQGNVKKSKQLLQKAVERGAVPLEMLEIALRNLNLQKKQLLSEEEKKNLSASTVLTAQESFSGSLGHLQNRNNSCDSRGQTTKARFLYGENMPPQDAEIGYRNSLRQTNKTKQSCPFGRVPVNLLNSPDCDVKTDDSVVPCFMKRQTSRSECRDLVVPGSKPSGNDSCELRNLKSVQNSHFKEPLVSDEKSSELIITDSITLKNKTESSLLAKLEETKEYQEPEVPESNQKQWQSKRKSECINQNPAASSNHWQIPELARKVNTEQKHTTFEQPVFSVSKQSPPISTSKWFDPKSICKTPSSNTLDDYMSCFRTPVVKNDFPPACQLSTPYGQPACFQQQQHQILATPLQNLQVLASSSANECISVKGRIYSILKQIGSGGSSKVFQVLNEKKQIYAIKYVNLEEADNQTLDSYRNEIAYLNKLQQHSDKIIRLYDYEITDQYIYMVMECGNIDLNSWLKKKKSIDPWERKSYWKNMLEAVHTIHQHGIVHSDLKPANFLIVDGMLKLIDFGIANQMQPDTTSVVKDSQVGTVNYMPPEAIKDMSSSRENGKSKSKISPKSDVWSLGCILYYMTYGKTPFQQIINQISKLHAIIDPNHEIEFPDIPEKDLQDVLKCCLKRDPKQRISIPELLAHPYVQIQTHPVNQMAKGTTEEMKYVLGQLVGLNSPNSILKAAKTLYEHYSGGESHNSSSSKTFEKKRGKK
# [5] = tested on: T3, Receptor-type tyrosine-protein kinase FLT3 (Homo sapiens), P36888 [D835Y]; conditions: at 1 µM
# T3 sequence (whole entry): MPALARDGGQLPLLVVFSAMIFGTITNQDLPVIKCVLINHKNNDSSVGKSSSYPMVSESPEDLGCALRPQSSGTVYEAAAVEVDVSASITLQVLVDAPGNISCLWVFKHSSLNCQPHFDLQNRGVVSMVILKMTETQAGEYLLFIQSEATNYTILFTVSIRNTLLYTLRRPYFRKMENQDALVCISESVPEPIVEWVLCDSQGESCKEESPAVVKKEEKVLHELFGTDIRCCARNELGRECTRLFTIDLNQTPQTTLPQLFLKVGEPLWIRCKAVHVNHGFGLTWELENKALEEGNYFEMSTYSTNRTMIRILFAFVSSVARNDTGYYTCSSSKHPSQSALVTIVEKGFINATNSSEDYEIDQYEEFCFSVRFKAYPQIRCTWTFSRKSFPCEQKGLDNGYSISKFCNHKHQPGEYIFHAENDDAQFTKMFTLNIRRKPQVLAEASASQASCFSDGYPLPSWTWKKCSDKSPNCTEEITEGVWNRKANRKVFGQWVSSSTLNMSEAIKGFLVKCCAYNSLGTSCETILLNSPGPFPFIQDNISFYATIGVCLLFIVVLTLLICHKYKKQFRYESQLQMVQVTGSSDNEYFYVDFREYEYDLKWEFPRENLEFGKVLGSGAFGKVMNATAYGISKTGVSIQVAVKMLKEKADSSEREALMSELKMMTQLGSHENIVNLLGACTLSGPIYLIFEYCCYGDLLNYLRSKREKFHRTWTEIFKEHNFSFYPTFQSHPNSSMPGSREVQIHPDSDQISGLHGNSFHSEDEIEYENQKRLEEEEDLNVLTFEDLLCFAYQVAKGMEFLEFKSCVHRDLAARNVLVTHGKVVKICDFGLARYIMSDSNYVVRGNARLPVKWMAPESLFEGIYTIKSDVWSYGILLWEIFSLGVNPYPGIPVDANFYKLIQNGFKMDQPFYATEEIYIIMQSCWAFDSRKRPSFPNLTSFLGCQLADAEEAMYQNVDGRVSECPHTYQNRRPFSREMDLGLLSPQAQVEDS
# [6] = target: Vascular endothelial growth factor receptor 3 (Homo sapiens) (UniProt P35916); conditions: at 0.1 µM
# Vascular endothelial growth factor receptor 3 (Homo sapiens), sequence (P35916 whole entry): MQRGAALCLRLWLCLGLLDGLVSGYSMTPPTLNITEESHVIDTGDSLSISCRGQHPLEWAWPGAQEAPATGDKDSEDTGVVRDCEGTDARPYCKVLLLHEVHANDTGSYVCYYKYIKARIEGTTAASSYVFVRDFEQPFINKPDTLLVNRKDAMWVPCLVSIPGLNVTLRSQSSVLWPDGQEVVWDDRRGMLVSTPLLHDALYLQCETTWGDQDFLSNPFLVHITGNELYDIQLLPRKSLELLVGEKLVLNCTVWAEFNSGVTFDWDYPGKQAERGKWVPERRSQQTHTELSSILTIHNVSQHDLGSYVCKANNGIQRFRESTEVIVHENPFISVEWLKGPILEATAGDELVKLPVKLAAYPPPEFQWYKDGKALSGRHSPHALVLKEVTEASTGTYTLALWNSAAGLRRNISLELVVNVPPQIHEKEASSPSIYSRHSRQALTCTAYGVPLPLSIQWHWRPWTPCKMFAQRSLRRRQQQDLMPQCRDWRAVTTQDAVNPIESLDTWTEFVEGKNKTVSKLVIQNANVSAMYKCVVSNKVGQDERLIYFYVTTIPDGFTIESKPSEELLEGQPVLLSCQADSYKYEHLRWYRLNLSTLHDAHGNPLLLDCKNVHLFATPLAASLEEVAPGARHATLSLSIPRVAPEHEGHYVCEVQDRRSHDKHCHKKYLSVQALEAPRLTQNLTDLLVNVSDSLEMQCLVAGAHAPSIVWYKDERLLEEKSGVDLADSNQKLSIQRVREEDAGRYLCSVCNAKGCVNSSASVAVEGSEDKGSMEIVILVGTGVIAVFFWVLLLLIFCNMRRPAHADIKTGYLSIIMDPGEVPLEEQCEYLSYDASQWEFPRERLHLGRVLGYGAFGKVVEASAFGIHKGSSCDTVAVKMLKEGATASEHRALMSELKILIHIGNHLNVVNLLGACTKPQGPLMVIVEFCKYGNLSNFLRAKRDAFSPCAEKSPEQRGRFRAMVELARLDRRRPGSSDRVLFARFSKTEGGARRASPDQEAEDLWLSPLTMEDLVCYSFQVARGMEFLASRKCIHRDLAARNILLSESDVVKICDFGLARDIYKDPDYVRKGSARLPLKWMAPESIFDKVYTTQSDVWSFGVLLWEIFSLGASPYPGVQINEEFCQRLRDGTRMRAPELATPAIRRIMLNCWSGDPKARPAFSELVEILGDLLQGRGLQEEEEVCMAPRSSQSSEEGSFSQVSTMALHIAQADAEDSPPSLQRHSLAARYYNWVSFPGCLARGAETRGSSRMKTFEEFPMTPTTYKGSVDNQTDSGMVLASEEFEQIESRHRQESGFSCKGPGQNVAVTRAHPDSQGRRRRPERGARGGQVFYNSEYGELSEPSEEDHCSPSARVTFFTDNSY
# [7] = target: Vascular endothelial growth factor receptor 3 (Homo sapiens) (UniProt P35916); conditions: at 1 µM
# [8] = target: Macrophage colony-stimulating factor 1 receptor (Homo sapiens) (UniProt P07333); conditions: at 0.1 µM
# Macrophage colony-stimulating factor 1 receptor (Homo sapiens), sequence (P07333 whole entry): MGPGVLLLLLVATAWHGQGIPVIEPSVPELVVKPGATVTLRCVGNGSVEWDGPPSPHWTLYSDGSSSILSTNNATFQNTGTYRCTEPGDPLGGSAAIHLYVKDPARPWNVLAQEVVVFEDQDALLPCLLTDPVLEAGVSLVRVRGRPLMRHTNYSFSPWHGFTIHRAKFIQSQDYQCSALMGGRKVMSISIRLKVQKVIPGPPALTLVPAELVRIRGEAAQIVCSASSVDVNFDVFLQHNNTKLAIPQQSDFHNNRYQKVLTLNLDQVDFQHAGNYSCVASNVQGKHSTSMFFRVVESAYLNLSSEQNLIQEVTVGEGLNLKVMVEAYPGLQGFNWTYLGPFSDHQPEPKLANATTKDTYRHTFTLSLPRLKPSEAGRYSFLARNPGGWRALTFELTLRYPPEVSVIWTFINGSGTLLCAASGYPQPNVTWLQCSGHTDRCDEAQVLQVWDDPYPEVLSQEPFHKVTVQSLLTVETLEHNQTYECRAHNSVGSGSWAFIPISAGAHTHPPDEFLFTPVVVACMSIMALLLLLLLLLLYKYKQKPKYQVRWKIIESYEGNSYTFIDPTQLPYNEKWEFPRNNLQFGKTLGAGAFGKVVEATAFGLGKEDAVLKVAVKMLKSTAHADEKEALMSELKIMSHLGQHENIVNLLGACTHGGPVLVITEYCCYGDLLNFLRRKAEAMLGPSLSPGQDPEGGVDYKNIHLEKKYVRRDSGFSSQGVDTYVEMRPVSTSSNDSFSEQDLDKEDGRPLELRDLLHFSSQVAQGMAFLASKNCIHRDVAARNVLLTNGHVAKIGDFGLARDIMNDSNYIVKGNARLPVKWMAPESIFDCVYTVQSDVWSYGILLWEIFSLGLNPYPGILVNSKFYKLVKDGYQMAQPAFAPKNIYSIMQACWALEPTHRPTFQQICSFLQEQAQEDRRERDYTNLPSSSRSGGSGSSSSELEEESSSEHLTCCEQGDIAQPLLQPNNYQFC
# [9] = target: Macrophage colony-stimulating factor 1 receptor (Homo sapiens) (UniProt P07333); conditions: at 1 µM
# [10] = target: Tyrosine-protein kinase Fyn (Homo sapiens) (UniProt P06241); conditions: at 0.1 µM
# Tyrosine-protein kinase Fyn (Homo sapiens), sequence (P06241 2-537 limits assumed): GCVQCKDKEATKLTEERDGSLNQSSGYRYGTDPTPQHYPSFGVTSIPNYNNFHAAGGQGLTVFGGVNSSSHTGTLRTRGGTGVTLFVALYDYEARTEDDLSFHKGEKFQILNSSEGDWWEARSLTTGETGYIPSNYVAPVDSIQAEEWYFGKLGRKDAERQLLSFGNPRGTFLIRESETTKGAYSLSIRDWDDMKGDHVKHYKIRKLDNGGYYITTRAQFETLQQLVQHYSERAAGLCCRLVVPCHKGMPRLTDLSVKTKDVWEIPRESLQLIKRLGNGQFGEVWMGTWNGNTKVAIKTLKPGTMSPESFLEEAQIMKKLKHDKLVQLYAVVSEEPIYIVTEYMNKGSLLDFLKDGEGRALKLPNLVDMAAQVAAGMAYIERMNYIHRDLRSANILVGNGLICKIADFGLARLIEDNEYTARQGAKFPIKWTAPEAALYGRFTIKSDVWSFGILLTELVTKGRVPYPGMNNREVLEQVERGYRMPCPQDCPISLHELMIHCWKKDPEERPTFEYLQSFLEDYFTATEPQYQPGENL
structure (smiles),measurement,setting,value
[O-][S+]1CCN(Cc2ccc(-c3ccc4ncnc(Nc5ccc(OCc6ccccc6)c(Cl)c5)c4c3)o2)CC1,inhibition,[1],3.24%
same,inhibition,[2],3.9%
same,inhibition,[3],2.79%
same,inhibition,[4],8.87%
same,inhibition,[5],-1.91%
same,inhibition,[6],7.2%
same,inhibition,[7],11.7%
same,inhibition,[8],-0.34%
same,inhibition,[9],0.13%
same,inhibition,[10],2.58%
COc1cccc(-n2ncc3c(N/N=C/c4ccc(S(C)(=O)=O)cc4)ncnc32)c1,inhibition,[1],1.23%
same,inhibition,[2],1.67%
same,inhibition,[3],0.92%
same,inhibition,[4],2.54%
same,inhibition,[5],61.9%
same,inhibition,[6],-2.95%
same,inhibition,[7],31.4%
same,inhibition,[8],6.39%
same,inhibition,[9],22.5%
same,inhibition,[10],32.4%
O=C(Nc1ccc(Oc2ccc3[nH]c(NC(=O)c4ccco4)nc3c2)cc1)Nc1cc(C(F)(F)F)ccc1F,inhibition,[1],6.87%
same,inhibition,[2],0.92%
same,inhibition,[3],1.34%
same,inhibition,[4],-0.11%
same,inhibition,[5],30.6%
same,inhibition,[6],-7.79%
same,inhibition,[7],38.1%
same,inhibition,[8],15.4%
same,inhibition,[9],72.8%
same,inhibition,[10],-1.01%
CS(=O)(=O)CCNCc1nc(-c2ccc3ncnc(Nc4ccc(OCc5cccc(C(F)(F)F)c5)cc4)c3c2)cs1,inhibition,[1],-0.39%
same,inhibition,[2],1.34%
same,inhibition,[3],3.51%
same,inhibition,[4],3.6%
same,inhibition,[5],4.19%
same,inhibition,[6],3.13%
same,inhibition,[7],2.21%
same,inhibition,[8],0.88%
same,inhibition,[9],8.87%
same,inhibition,[10],1.59%
COc1cc(/C=N/Nc2ncnc3c2cnn3C(C)C)ccc1O,inhibition,[1],5.67%
same,inhibition,[2],3.79%
same,inhibition,[3],4.86%
same,inhibition,[4],4.56%
same,inhibition,[5],23.1%
same,inhibition,[6],13.8%
same,inhibition,[7],22.1%
same,inhibition,[8],8.23%
same,inhibition,[9],42.3%
same,inhibition,[10],8.53%
COC(=O)c1ccc2c(c1)C(=Cc1cc(Br)c(O)c(Br)c1)C(=O)N2,inhibition,[1],11.3%
same,inhibition,[2],5.7%
same,inhibition,[3],17.4%
same,inhibition,[4],13.3%
same,inhibition,[5],4.72%
same,inhibition,[6],1.46%
same,inhibition,[7],9.65%
same,inhibition,[8],2.87%
same,inhibition,[9],16.5%
same,inhibition,[10],5.27%
FC(F)(F)c1ccc(-c2nn3ncccc3c2-c2ccnc(Nc3ccc4c(c3)OCCO4)n2)cc1,inhibition,[1],-0.89%
same,inhibition,[2],0.09%
same,inhibition,[3],-1.77%
same,inhibition,[4],3.35%
same,inhibition,[5],-0.25%
same,inhibition,[6],-2.47%
same,inhibition,[7],4.74%
same,inhibition,[8],0.29%
same,inhibition,[9],10.3%
same,inhibition,[10],2.65%
COC(=O)Nc1nc2cc(Oc3ccc(NC(=O)Nc4cccc(Br)c4)cc3)ccc2[nH]1,inhibition,[1],15.4%
same,inhibition,[2],6.02%
same,inhibition,[3],2.36%
same,inhibition,[4],5.37%
same,inhibition,[5],5.43%
same,inhibition,[6],3.16%
same,inhibition,[7],11.9%
same,inhibition,[8],19.9%
same,inhibition,[9],43.2%
same,inhibition,[10],3.15%
CCn1c(-c2nonc2N)nc2c(C#CC(C)(C)O)nc(OCCNC)cc21,inhibition,[1],7.49%
same,inhibition,[2],6.83%
same,inhibition,[3],8.02%
same,inhibition,[4],7.19%
same,inhibition,[5],-0.49%
same,inhibition,[6],1.76%
same,inhibition,[7],11.6%
same,inhibition,[8],-0.38%
same,inhibition,[9],3.67%
same,inhibition,[10],1.14%
N#Cc1c(NC(=O)c2ccccc2F)sc2c1CCCC2,inhibition,[1],1.33%
same,inhibition,[2],-2.61%
same,inhibition,[3],0.29%
same,inhibition,[4],1.48%
same,inhibition,[5],-1.19%
same,inhibition,[6],-2.53%
same,inhibition,[7],0.3%
same,inhibition,[8],-4.22%
same,inhibition,[9],-1.66%
same,inhibition,[10],1.38%
ON=C1CCc2cc(-c3nc(C4CCNCC4)[nH]c3-c3ccncc3)ccc21,inhibition,[1],1.01%
same,inhibition,[2],1.85%
same,inhibition,[3],0.96%
same,inhibition,[4],3.99%
same,inhibition,[5],2.96%
same,inhibition,[6],-0.02%
same,inhibition,[7],0.4%
same,inhibition,[8],2.19%
same,inhibition,[9],0.63%
same,inhibition,[10],2.09%
COc1ccc(-c2nn3ncccc3c2-c2ccnc(Nc3cccc(C(F)(F)F)c3)n2)cc1,inhibition,[1],3.9%
same,inhibition,[2],1.94%
same,inhibition,[3],0.44%
same,inhibition,[4],5.91%
same,inhibition,[5],-4.73%
same,inhibition,[6],1.62%
same,inhibition,[7],10.2%
same,inhibition,[8],2.47%
same,inhibition,[9],19.4%
same,inhibition,[10],1.38%
Cc1ccc2c(-c3ccnc(Nc4cccc(C(F)(F)F)c4)n3)c(-c3ccccc3)nn2n1,inhibition,[1],7.33%
same,inhibition,[2],7.39%
same,inhibition,[3],6.37%
same,inhibition,[4],10.5%
same,inhibition,[5],1.38%
same,inhibition,[6],4.59%
same,inhibition,[7],24.9%
same,inhibition,[8],1.77%
same,inhibition,[9],23.1%
same,inhibition,[10],15.6%
Cc1ccc2c(-c3ccnc(Nc4ccc5c(c4)OCCO5)n3)c(-c3ccc(C(F)(F)F)cc3)nn2n1,inhibition,[1],1.95%
same,inhibition,[2],-2.52%
same,inhibition,[3],2.75%
same,inhibition,[4],4.62%
same,inhibition,[5],-0.37%
same,inhibition,[6],-1.78%
same,inhibition,[7],2.51%
same,inhibition,[8],-1.16%
same,inhibition,[9],14.6%
same,inhibition,[10],1.42%
COc1cc2ncn(-c3cc(OCc4ccccc4S(C)(=O)=O)c(C#N)s3)c2cc1OC,inhibition,[1],1.96%
same,inhibition,[2],10%
same,inhibition,[3],47.5%
same,inhibition,[4],5.84%
same,inhibition,[5],23.9%
same,inhibition,[6],26.8%
same,inhibition,[7],73.4%
same,inhibition,[8],6.26%
same,inhibition,[9],33.2%
same,inhibition,[10],30.9%
CN(C)c1cc2c(Nc3ccc4c(cnn4Cc4ccccc4)c3)ncnc2cn1,inhibition,[1],6.27%
same,inhibition,[2],3.14%
same,inhibition,[3],3.09%
same,inhibition,[4],5.61%
same,inhibition,[5],1.61%
same,inhibition,[6],2.71%
same,inhibition,[7],2.4%
same,inhibition,[8],1.36%
same,inhibition,[9],3.34%
same,inhibition,[10],3.84%
CN1CCN(C(=O)c2ccc(NC(=O)Nc3ccc(N(C)c4ccnc(Nc5ccc(CS(C)(=O)=O)cc5)n4)cc3)cc2)CC1,inhibition,[1],30.1%
same,inhibition,[2],2.98%
same,inhibition,[3],3.2%
same,inhibition,[4],2.87%
same,inhibition,[5],25.1%
same,inhibition,[6],8.95%
same,inhibition,[7],37.5%
same,inhibition,[8],87.7%
same,inhibition,[9],81.2%
same,inhibition,[10],0.29%
